From article PMC8384837, “Expanding the binding specificity for RNA recognition by a PUF domain” come the findings set out here.

Where a chain is given by its changes, count along the chain named.

Holding throughout (assay): yeast three-hybrid, YBZ-1, SC-Leu-His + 0.5 mM 3-AT, 4 days
Conditions in all cases: tags: N-Gal4 AD-HA kept; label: inside an RPR1-promoter hybrid RNA with tandem MS2 sites; ssRNA

For one experiment, the target named is PUM1 PUF domain R3-RSW (Homo sapiens, UniProt Q14671 828-1176, C935R;R936S;Q939W). Put shortly:
(§1)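 Repeat regions from input (SC-Leu) and selection (SC-Leu-His + 0.5 mM 3-AT) plates were PCR-amplified and Illumina-sequenced after four days of growth. The cells were strain YBZ-1 with a LexA–MS2 coat fusion and a HIS3 reporter, co-expressing Pumilio-1 PUF domain libraries and matching RNA elements from a centromeric plasmid. The interaction score is the log change in variant frequency from input to selection, taken in log2 with a pseudocount of 1 for absent variants.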

A further experiment has as its target PUM1 PUF domain R3-TFG (Homo sapiens, UniProt Q14671 828-1176, C935T;R936F;Q939G). A digest of the protocol: as §1
For the next experiment, the target named is PUM1 PUF domain R3-VSK (Homo sapiens, UniProt Q14671 828-1176, C935V;R936S;Q939K). Put shortly:
as §1

The target of a further experiment is PUM1 PUF domain R3-RTI (Homo sapiens, UniProt Q14671 828-1176, C935R;R936T;Q939I). A digest of the protocol: as §1
Another experiment deals with PUM1 PUF domain R3-LFT (Homo sapiens, UniProt Q14671 828-1176, C935L;R936F;Q939T). A digest of the protocol:
as §1

For the next experiment, the target named is PUM1 PUF domain R3-IFV (Homo sapiens, UniProt Q14671 828-1176, C935I;R936F;Q939V). A digest of the protocol:
as §1

A further experiment has as its target PUM1 PUF domain R5-RNG (Homo sapiens, UniProt Q14671 828-1176, C1007R;R1008N;Q1011G). A digest of the protocol: as §1
For the next experiment, the target named is PUM1 PUF domain R5-WHC (Homo sapiens, UniProt Q14671 828-1176, C1007W;R1008H;Q1011C). Put shortly: as §1
The target of a further experiment is PUM1 PUF domain R5-FHT (Homo sapiens, UniProt Q14671 828-1176, C1007F;R1008H;Q1011T). A digest of the protocol:
as §1

In the next experiment the target is PUM1 PUF domain R7-KWK (Homo sapiens, UniProt Q14671 828-1176, S1079K;N1080W;E1083K). A digest of the protocol:
as §1

In another experiment the target is PUM1 PUF domain R7-RSR (Homo sapiens, UniProt Q14671 828-1176, S1079R;N1080S;E1083R). Put shortly: as §1
Another experiment has as its target PUM1 PUF domain R1-KVS (Homo sapiens, UniProt Q14671 828-1176, S863K;R864V;Q867S). Put shortly:
as §1

In a further experiment the target is T1, PUM1 PUF domain R6-LYV (Homo sapiens, UniProt Q14671 828-1176, N1043L;Q1047V).
T1 sequence: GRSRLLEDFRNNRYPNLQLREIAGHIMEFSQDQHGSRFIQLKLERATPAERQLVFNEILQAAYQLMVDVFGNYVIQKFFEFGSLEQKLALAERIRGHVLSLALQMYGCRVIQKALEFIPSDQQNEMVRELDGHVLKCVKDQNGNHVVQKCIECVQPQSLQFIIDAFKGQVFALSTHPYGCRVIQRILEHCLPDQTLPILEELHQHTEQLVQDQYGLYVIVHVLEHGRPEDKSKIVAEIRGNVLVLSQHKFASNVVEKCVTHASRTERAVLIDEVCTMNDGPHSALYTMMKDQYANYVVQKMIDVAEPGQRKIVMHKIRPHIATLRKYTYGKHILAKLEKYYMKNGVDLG
A digest of the protocol: as §1

In a further experiment the target is PUM1 PUF domain R8-KFA (Homo sapiens, UniProt Q14671 828-1176, N1122K;Y1123F;Q1126A). A digest of the protocol: as §1
A further experiment has as its target PUM1 PUF domain R5-LYG (Homo sapiens, UniProt Q14671 828-1176, C1007L;R1008Y;Q1011G). A digest of the protocol:
as §1

A further experiment addresses T2, PUM1 PUF domain R6-CWR (Homo sapiens, UniProt Q14671 828-1176, N1043C;Y1044W;Q1047R).
T2 sequence: T1 sequence with L216C, Y217W, V220R
A digest of the protocol:
as §1

Another experiment addresses PUM1 PUF domain R3-DHV (Homo sapiens, UniProt Q14671 828-1176, C935D;R936H;Q939V). Put shortly:
as §1

In the case of “GGCUAGAACUAGUGGAUCCCCCGGCGCCCGGCGGCUCGAGCCCGGGUAAGUGUAAUUAGUCUGCAUGCCGCCGGGCGCCAUGCCUGCAGGUCGACUCUAGAAAACAUG”, the binding signal in the experiment with PUM1 PUF domain R3-RSW is 3.81 log2 enrichment (interaction score); with PUM1 PUF domain R3-TFG it was 2.64 log2 enrichment (interaction score); in the experiment with PUM1 PUF domain R3-VSK, 3.36 log2 enrichment (interaction score); with PUM1 PUF domain R3-RTI, 3.21 log2 enrichment (interaction score); with PUM1 PUF domain R3-LFT, 5.16 log2 enrichment (interaction score); with PUM1 PUF domain R3-IFV, 4.5 log2 enrichment (interaction score).
On to “GGCUAGAACUAGUGGAUCCCCCGGCGCCCGGCGGCUCGAGCCCGGGUAAGUGUCAAUAGUCUGCAUGCCGCCGGGCGCCAUGCCUGCAGGUCGACUCUAGAAAACAUG”, for which the binding signal with PUM1 PUF domain R5-RNG is 2.64 log2 enrichment (interaction score); with PUM1 PUF domain R5-WHC it was 3.6 log2 enrichment (interaction score); in the experiment with PUM1 PUF domain R5-FHT, 2.81 log2 enrichment (interaction score).
With “GGCUAGAACUAGUGGAUCCCCCGGCGCCCGGCGGCUCGAGCCCGGGUAAGUCUAAAUAGUCUGCAUGCCGCCGGGCGCCAUGCCUGCAGGUCGACUCUAGAAAACAUG”, the values for the binding signal with PUM1 PUF domain R7-KWK and in the experiment with PUM1 PUF domain R7-RSR were 2.57 log2 enrichment (interaction score) and 3.42 log2 enrichment (interaction score), respectively.
With “GGCUAGAACUAGUGGAUCCCCCGGCGCCCGGCGGCUCGAGCCCGGGUAAGUGUAAAUUGUCUGCAUGCCGCCGGGCGCCAUGCCUGCAGGUCGACUCUAGAAAACAUG”, the binding signal with PUM1 PUF domain R1-KVS was 4.64 log2 enrichment (interaction score).
Same read-out and setting: the result for “GGCUAGAACUAGUGGAUCCCCCGGCGCCCGGCGGCUCGAGCCCGGGUAAGUGUAAAUCGUCUGCAUGCCGCCGGGCGCCAUGCCUGCAGGUCGACUCUAGAAAACAUG” reads 5.01 log2 enrichment (interaction score).
In the case of “GGCUAGAACUAGUGGAUCCCCCGGCGCCCGGCGGCUCGAGCCCGGGUAAGUGUAAAUAGUCUGCAUGCCGCCGGGCGCCAUGCCUGCAGGUCGACUCUAGAAAACAUG”, the binding signal in the experiment with PUM1 PUF domain R6-LYV is 2.81 log2 enrichment (interaction score); in the experiment with PUM1 PUF domain R8-KFA, 4.75 log2 enrichment (interaction score); with PUM1 PUF domain R5-LYG it was 3.46 log2 enrichment (interaction score); with PUM1 PUF domain R6-CWR it was 5.42 log2 enrichment (interaction score); with PUM1 PUF domain R3-IFV, 4.8 log2 enrichment (interaction score); in the experiment with PUM1 PUF domain R3-DHV it was 4.2 log2 enrichment (interaction score).
